# Results: PubChem BioAssay (Tox21)
# Inconclusive results are not listed. Values without a mark were called inactive. Activity calls are given as the source filed them. The call rests on the fitted dose curve; in most records, active means well fitted cell-killing curve with a large enough effect in the repeat runs; inconclusive means weak or mixed curves, or effect the other way; inactive means flat fitted curve, though single readings scatter.
# Experiment: qHTS assay to identify small molecule antagonists of the retinoid acid receptor (RAR) signaling pathway - cell viability counter screen (AID 1159551); further: nearly all actives have a fitted effect of over 35% in size
# Conditions: C3RL4 cells viability, ATP luminescence (CellTiter-Glo), 6 h; series mostly up to 92.4 µM; activity change, negative = cytotoxicity: at the top concentration
# Description: U.S. Tox21 Program National Center for Advancing Translational Sciences [NCATS] NIH Chemical Genomics Center [NCGC] U.S. Environmental Protection Agency [EPA] National Institutes of Environmental Health Sciences [NIEHS] National Toxicology Program [NTP] U.S. Food and Drug Administration [FDA] Tox21 Assay Overview: All-trans Retinoic acid (atRA) is the potent natural metabolite of retinol and plays an important role in normal embryonic development and maintenance of cellular phenotype in adult animals. atRA is the activating ligand for the retinoic acid receptors (RARs) which form heterodimers with retinoid X receptors (RXRs) on the retinoic acid response element (RARE). Through activation of the RAR/RXRs nuclear receptors, atRA regulates the transcription of a large number of protein-coding genes and regulatory RNAs. Intracellular levels of atRA are controlled by the retinol signaling pathway (RSP) that regulates the biosynthesis and catabolism of atRA to maintain physiological levels. Chemicals that interfere with the RSP can cause abnormal intracellular levels of atRA and therefore are potential developmental toxicants. To assess compounds for the potential adverse effect on embryonic development through interfering with retinol signaling, a cell-based RARE luciferase reporter gene assay was used. C3RL4 cell line (OARSA/CFSAN/FDA, Laurel, MD) was used to screen Tox21 10K compound library for identifying inhibitors of the RSP. Also cytotoxicity was assessed by determining the viability of cells based on the quantitation of ATP.
# Tox21 Assay Protocol Summary: C3RL4 cells were seeded at 1,000/well in 4 uL of assay medium into white solid 1,536-well tissue culture plates (Greiner Bio-One North America Inc. Monroe, NC) using a Multidrop Combi (Thermo Scientific, Waltham, MA) dispenser. After incubation at 37 C and 5% CO2 for an overnight, 23 nL of compounds dissolved in DMSO, positive control or DMSO only were transferred by a Pintool station (Kalypsys, San Diego, CA). One ul of 1 uM (final concentration) of Retinol was added right after the compound addition by using a Flying Reagent Dispenser (FRD) (Aurora Discovery, San Diego, CA). After 6 hr incubation at 37 C and 5% CO2, 5 uL of CellTiter-Glo reagent (Promega Corporation, Madison, WI) was added to each assay plate using an FRD. Luminescence was quantified on a ViewLux plate reader (PerkinElmer, Waltham, MA) after 30 min incubation at room temperature.
# On the % scale 0 is the no-effect control and ±100 the full control effect; potency means the concentration at half of the fitted maximal effect.
Structure (SMILES),Potency,"activity change, negative = cytotoxicity"
CN(C[C@@H](CC[N+]12CCC(C3CCCCC3)(CC1)CC2)c1ccc(Cl)c(Cl)c1)C(=O)c1cc(C(F)(F)F)cc(C(F)(F)F)c1,54.5 µM (active),–
CCn1c2ccccc2c2ccccc21,–,-5.89%
O=[N+]([O-])c1ccc(CO)cc1,–,0.746%
Cc1c(Cl)c(=O)oc2cc(O)ccc12,–,0.109%
CC(C=O)c1ccccc1 (stereo not given),–,0.306%
CCc1cccc(C)c1N(C(=O)C(=O)O)C(C)COC (stereo not given),–,1.58%
O=C1OC(=O)c2cc(-c3ccc4c(c3)C(=O)OC4=O)ccc21,–,-0.488%
O=C1OC(O)C(C(Cl)Cl)=C1Cl (stereo not given),–,0.774%
O=C(Nc1ccc([N+](=O)[O-])cc1)Nc1ccc([N+](=O)[O-])cc1 (tested in a mixture with another compound),–,-0.19% [at 42.5 µM]
CC/C=C\C/C=C\C/C=C\CCCCCCCC(=O)OC,–,-1.1%
CCOc1nc(F)cc2nc(S(=O)(=O)Nc3c(Cl)cccc3C(=O)OC)nn12,–,0.423%
O=C(Nc1ccccc1)c1cc(Cl)ccc1O,–,-13.2%
CC(C)(C)C1=CC(=O)C(C(C)(C)C)=CC1=O,–,10.1% [at 42.5 µM]
O=C(N[C@H](CO)[C@H](O)c1ccc([N+](=O)[O-])cc1)C(Cl)Cl,–,4.8%
CCCCCCCCCCCCS(=O)(=O)Cl,–,0.197% [at 19 µM]
Nc1ccc(Oc2cccc(Oc3ccc(N)cc3)c2)cc1,–,-0.69%
Brc1cc(Br)cc(Br)c1,–,0.774%
CCCCCCCCOC(=O)c1cc(O)c(O)c(O)c1,–,-4.38%
Cc1ccc(N=Nc2c(O)ccc3ccccc23)c(C)c1,–,-2.82% [at 42.5 µM]
CC1(C)[C@H]2CC[C@]1(C)C(=O)C2,–,-0.0307%

Structure (SMILES),Potency,"activity change, negative = cytotoxicity"
Cc1cccc(C)c1C,–,1.64%
c1ccc2c(c1)-c1ccc3ccc4cccc5cc-2c1c3c45,–,-0.432% [at 42.5 µM]
CC(C)=CCC[C@H](C)CC=O,–,0.226%
CCNc1nc(NC(C)(C)C)nc(OC)n1,–,6.7%
O=C(Cl)c1ccc(Cl)cc1Cl,–,-0.529%
c1ccc2occc2c1,–,0.356%
O=C(c1ccccc1)c1ccc(Cl)cc1,–,-11.4%
C/C=C/C(=O)OCC(C)C,–,-0.197%
C1CCSC1,–,-0.831%
C=C(C)CCO,–,0.361%
Cc1c[nH]c(=O)[nH]c1=O,–,1.85%
Cc1cccc2c1ccc1ccccc12,–,-4.5%
COc1cc([C@@H]2c3cc4c(cc3[C@@H](O[C@@H]3O[C@@H]5CO[C@@H](C)O[C@H]5[C@H](O)[C@H]3O)[C@H]3COC(=O)[C@H]23)OCO4)cc(OC)c1O,–,0.567%
CCc1cccc(C)c1N(C(=O)CS(=O)(=O)O)C(C)COC (stereo not given),–,0.398%
CCCCCCCC/C=C\CCCCCCCC(=O)N(CCO)CCO,–,-4.59%
C=C[Si](C)(C)Cl,–,-1.54% [at 8.39 µM]
c1ccc(-c2ccc(C(c3ccccc3)n3ccnc3)cc2)cc1 (stereo not given),–,-0.566% [at 42.5 µM]
O=C(NCc1ncc(C(F)(F)F)cc1Cl)c1c(Cl)cccc1Cl,–,-8.27%
Nc1cccnc1N,–,-0.0513%
CCCCCCCCCCCCN1CCCC1=O,–,-8.87%
